Compound activity: PubChem BioAssay, National Center for Advancing Translational Sciences (NCATS)
HttQ103 aggreg = reduces HttQ103-GFP aggregates in PC12 cells; PC12 HttQ103-GFP aggregates, Acumen cytometry, 40 h; Potency, µM (highest dose often 46.1 µM), without a hit: at the top dose activity change, negative = inhibition, usual class: inhibitors; 220,000 compounds, 1.1% hits; also: potency is read from the fitted curve at half-maximal effect; % is scaled to controls: 0 for no effect and ±100 for the full control effect; nearly all actives have a fitted effect of over 60% in size
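Huntingtin Q103 exon 1–GFP aggregates in induced PC12 cells (100 nM tebufenozide) were quantified by cytometry from lysates, with compounds dosed in titration.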
GoLoco inh red = blocks human Gai1 binding to RGS12 GoLoco peptide, red readout | P63096 | Gai1:RGS12 GoLoco peptide FP, rhodamine, 10 min | Potency, µM (highest dose often 61.6 µM), for the others: at the top dose activity, negative = inhibition, hits mostly inhibitors | 230,000 compounds, 0.44% hits | AID 880; active = well fitted inhibition curve with a large enough effect, not every such curve was filed as active; inactive = no such curve, though single readings can be large or run the other way; also: potency is read from the fitted curve at half-maximal effect; % is scaled to controls: 0 for no effect and ±100 for the full control effect; nearly all actives have a fitted effect of over 30% in size
Target sequence (P63096 whole entry, looked up): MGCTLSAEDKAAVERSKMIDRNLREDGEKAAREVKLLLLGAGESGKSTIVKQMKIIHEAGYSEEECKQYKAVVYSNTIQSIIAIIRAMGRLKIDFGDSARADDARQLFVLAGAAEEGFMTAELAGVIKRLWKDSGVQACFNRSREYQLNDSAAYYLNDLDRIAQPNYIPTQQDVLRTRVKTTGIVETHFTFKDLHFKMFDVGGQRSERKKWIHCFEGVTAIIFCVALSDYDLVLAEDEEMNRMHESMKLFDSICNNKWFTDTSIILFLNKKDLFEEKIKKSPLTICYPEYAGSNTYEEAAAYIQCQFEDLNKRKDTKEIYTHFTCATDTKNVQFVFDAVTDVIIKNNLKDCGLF
VDR inh = vitamin D3 receptor (human) inhibition | Potency, µM, for the others: max response, negative = inhibition, actives largely listed as inhibitors | VDR-SRC2-3 peptide fluorescence polarization, 2 h | P11473 | 400,000 compounds, 0.93% hits; also: potency is read from the fitted curve at half-maximal effect; % is scaled to controls: 0 for no effect and ±100 for the full control effect
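Compounds are added to VDR with labelled SRC2-3 coactivator peptide and held 2 h at room temperature. Inhibition of the VDR–peptide interaction is then read as a change in fluorescence polarization.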
FBPA coupling cs = coupling enzyme interference in Giardia aldolase counter-screen | coupling enzyme system counterscreen, AmpLite Red fluorescence | 290,000 compounds, 0.67% hits | activity change, negative = inhibition, % at 58.2 µM, hits read low | AID 2472; in the data active = activity change below about -30%; also: % is scaled to controls: 0 for no effect and ±100 for the full control effect
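Coupling enzymes only (glyceraldehyde-3-phosphate) + compound, at 57.5 uM final, 10 min RT; add substrate/coupling/AmpLite Red mix, 20 min RT; fluorescence ex 525/em 598 nm. Actives flag coupling-system interference.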
JMJD2E inh = JMJD2E (human) inhibition; B2RXH2; AID 2147; Potency, µM (highest dose often 57.1 µM), inactives show top-dose activity change, negative = inhibition, usual class: inhibitors; 230,000 compounds, 1.6% hits; JMJD2E catalytic domain, FDH-coupled NADH fluorescence (FDH is formaldehyde dehydrogenase);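 also: potency is read from the fitted curve at half-maximal effect; 0% = wells with enzyme and -100% = buffer wells without enzyme; nearly all actives have a fitted effect of over 50% in size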
Target sequence (B2RXH2 1-337 limits assumed): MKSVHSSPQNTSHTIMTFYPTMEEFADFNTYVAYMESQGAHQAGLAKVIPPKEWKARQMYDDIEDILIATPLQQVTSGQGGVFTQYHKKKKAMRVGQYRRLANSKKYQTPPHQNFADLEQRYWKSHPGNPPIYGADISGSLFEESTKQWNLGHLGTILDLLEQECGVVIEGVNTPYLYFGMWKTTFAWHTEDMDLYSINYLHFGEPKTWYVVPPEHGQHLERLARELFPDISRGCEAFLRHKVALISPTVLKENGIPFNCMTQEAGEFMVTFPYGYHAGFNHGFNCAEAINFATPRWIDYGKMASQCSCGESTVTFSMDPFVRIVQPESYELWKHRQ
HTT ATP protect = cytoprotection in Huntington HTT-Q103 PC12 cell model; Potency, µM (doses to about 56.4 µM), inactives show cytoprotection (ATP increase), usual class: activators; PC12 HTT-Q103 induced, cytoprotection, ATP luminescence, 40 h; 230,000 compounds, 0.14% hits; also: potency is read from the fitted curve at half-maximal effect; % of control where 0% means no effect; nearly all actives have a fitted effect of over 45% in size
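Compounds added alongside 100 nM tebufenozide, which induces toxic Q103 huntingtin exon 1-GFP in stable PC12 cells; surviving cells quantified by luminescent ATP measurement. Medium: phenol red-free DMEM, 5% equine and 5% calf serum.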
Active calls of the source: *; ? = inconclusive; / = not tested or not shown; ! = not confirmed by another sample; [ ] = remark or other dose. A selection: hits, their analogues and other compounds. The true share with any hit is near 2.3%. Unless noted, calls follow the shape of the dose curve; as a rule, active = well fitted curve in the direction sought with a large enough effect; inconclusive = small, poorly fitted or top-dose-only effect, or another doubt; inactive = no such curve, though single readings can be large; an effect the other way counts as inactive or inconclusive.

SMILES | HttQ103 aggreg | GoLoco inh red | VDR inh | FBPA coupling cs | JMJD2E inh | HTT ATP protect
O=C(N/N=C/c1cn(-c2ccccc2)nc1-c1cccs1)c1ccccc1F | ? | 12% | 16% | 3 | ? | 22%[10 µM]
CC(=O)O[C@H]1CC[C@@]2(C)[C@@H](CC[C@@]3(C)[C@H]2C(=O)C=C2[C@H]4C[C@](C)(C(=O)OCCN5CCCCC5)CC[C@]4(C)CC[C@@]23C)C1(C)C | / | / | / | / | / | -3%
CC(=O)c1ccc(C(=O)N2CCC(n3nccc3NC(=O)C3CC3)CC2)cc1 | / | / | 0% | 0 | / | /
CCOc1ccc(Nc2nc3cc(S(=O)(=O)N(CC)CC)ccc3o2)cc1 | 6% | -13% | 79µM* | -1 | -13% | -15%
CN(C)C(=O)c1ccc(-c2nccc(NCc3cccs3)n2)cc1 | / | 8% | 45µM* | 4 | / | ?
CC(C)(C)NC(=O)COC(=O)/C=C/c1ccccc1[N+](=O)[O-] | 12% | -2% | -13% | 3 | 5% | -2%
NS(=O)(=O)c1ccc(N=Nc2ccc(=O)[nH]c2O)cc1 | 5%[9.22 µM] | -51% | -5% | -32* | -7% | 6%[10 µM]
O=C1CS(=O)(=O)C2(C(=O)N(Cc3ccccc3Cl)c3ccccc32)N1c1ccc(F)cc1 (centres undefined) | / | / | 11% | / | / | /
CCCCc1nn2c(=O)cc(COC(=O)c3ccccc3NC(=O)C3CCCCC3)nc2s1 | / | / | 5% | / | / | /
CCOC(=O)CSc1nnc(NCC(=O)OC)c(=O)[nH]1 | 12% | -4% | 40µM* | 3 | 2% | 8%
COc1ccc(C(C[N+](=O)[O-])c2c(-c3ccccc3)cc3ccccn23)c(OC)c1 (centres undefined) | ? | 38% | 71µM* | -19 | -6% | 18%
O=C1C(c2[nH]c3ccc(S(=O)(=O)O)cc3c2O)=Nc2ccc(S(=O)(=O)O)cc21 | / | -33% | ? | -38* | / | -22%
Cc1ccccc1C(=O)Nc1cccc(NC(=O)c2ccc(C(C)(C)C)cc2)c1 | / | / | 50µM* | / | / | /
O=C1C(c2c(O)[nH]c3ccccc23)=Nc2ccccc21 | / | 15% | ? | 2 | -1% | ?
N#CCCN1CCN(C(=S)c2ccc(-c3ccc(Cl)cc3)o2)CC1 | -8% | 15% | 1% | -10 | 13µM* | -12%
COC(=O)CCCCCN1C(=O)/C(=C\c2ccncc2)SC1=S | 17%[9.22 µM] | -3% | 79µM* | 0 | -14% | 32%[10 µM]
O=C(CCC(=O)Nc1ccccc1Cl)N/N=C/c1ccccc1 | -11% | -1% | -22% | -47* | -1% | /
CCOC(=O)C1CCN(S(=O)(=O)c2cc(-c3onc(C)c3C)ccc2C)CC1 | / | / | 3% | / | / | /
O=C(O)c1cccc(-n2sc3ccccc3c2=O)c1 | / | / | 7.1µM* | / | / | /
Cc1cc(N/N=C/c2ccc(O)cc2O)nc(N2CCOCC2)n1 | 9%[9.22 µM] | -1% | 3% | -3 | -2% | 7%[10 µM]
O=C(C1CCC(Cn2c(=O)c3sccc3n(Cc3ccccc3F)c2=O)CC1)N1CCOCC1 (centres undefined) | / | / | 7% | / | / | /
O=C1C2C(c3ccccc3)C=CC(c3ccccc3)C2C(=O)N1CCO (centres undefined) | 3% | / | 4% | 4 | -3% | -16%
C[C@@]12CC[C@H]3[C@H](CC=C4C[C@@H](O)CC[C@@]43C)[C@@H]1CC[C@@H]2N(CCO)CCO | / | / | / | / | / | -2%[10 µM]
NS(=O)(=O)c1ccc(NC(=S)N2CCN(c3ccc(Cl)c(Cl)c3)CC2)cc1 | -24% | -4% | 11% | -2 | 0% | /
COc1cccc2c1C(=O)c1c(O)c3c(c(O)c1C2=O)C[C@@](O)(C(=O)CO)C[C@@H]3O[C@@H]1C[C@H](N)[C@H](O)[C@H](C)O1 | / | 11µM* | / | -15 | 22µM* | -67%
SMILES | HttQ103 aggreg | GoLoco inh red | VDR inh | FBPA coupling cs | JMJD2E inh | HTT ATP protect
CN1CC[n+]2c(CN3C(=O)c4ccccc4C3=O)csc21 | -25% | 18µM* | -1% | 1 | -9% | -2%[0.074 µM]
NC(=O)c1c(NC(=O)c2cccs2)sc2c1CCCCCC2 | ? | -3% | -4% | 1 | ? | -40%
CC1(C(=O)Nc2cccc(C(F)(F)F)c2)Cc2ccccc2C(=O)O1 (centres undefined) | / | / | 18% | / | / | /
Cc1cc(=O)[nH]c(N=N/C(=N/Nc2ccccc2C)c2ccccc2)n1 | ? | -1% | 22% | -1 | -12% | -48%
Cc1cccc2cc(C(c3nnnn3CC3CCCO3)N3CCc4ccccc4C3)c(=O)[nH]c12 (centres undefined) | 14% | 7% | -22% | -44* | ? | -14%
Cc1nc(N)sc1-c1csc(NCc2ccccc2)n1 | 1% | 160% | -19% | -27 | ? | -33%
CCCCCCCC1=CC2=CC(=O)C(C)(OC(C)=O)C(=O)C2=CN1CCc1ccccc1 (centres undefined) | -10% | 21% | / | -2 | -11% | -22%[10 µM]
CCn1c(SCC(=O)c2ccc(O)c(O)c2)nnc1-c1ccc(C)cc1 | -17% | -5% | 16% | 1 | 25µM* | -20%
CCCCCCc1cc2cc(-c3nnc(-c4cc(OC)c(OC)c(OC)c4)o3)c(=O)oc2cc1O | 2.8µM* | 61% | -12% | -3 | -6% | -4%[10 µM]
CCOC(=O)CN(C)Cc1cn(C)nc1-c1ccc(Oc2ccccc2)cc1 | / | / | 5% | 6 | / | /
O=[N+]([O-])c1cccc(Cl)c1Cl | / | 3.2µM* | / | / | / | 7%
NC(=O)N/N=C/c1c(O)ccc2oc3c(c12)CCCC3 | -10%[9.22 µM] | 3% | -9% | -3 | 28µM* | 12%[10 µM]
Cc1ccc(C)n1-c1nc(=S)[nH][nH]1 | 14% | -4% | 32µM* | -29 | ? | -6%
O=C(CNC(c1ccccc1)c1ccccc1)Nc1c(F)cccc1F | -10% | -16% | -16% | 2 | 12% | 1.3µM*
Cn1c(=O)c([N+](=O)[O-])c(-n2ccnc2)c2ccccc21 | ? | 9% | 20µM* | 2 | -29% | -106%
CCC(C)C(NC(=O)OC(C)(C)C)C(=O)NC1COC2CC(n3cc(C)c(=O)[nH]c3=O)OC12 (centres undefined) | / | / | -14% | 1 | / | /
CN(Cc1ccccc1)c1ccc2nnc(-c3ccccc3)n2n1 | 35µM* | 7% | 1% | 3 | ? | /
CCCC(=O)N1CCN(c2ccc(NC(=O)c3cc4ccccc4o3)cc2Cl)CC1 | 11µM* | 2% | 15% | -40* | ? | -30%[10 µM]
C/C(CC(=O)Nc1ccc(N(C)C)cc1)=N\NC(=O)c1ccc([N+](=O)[O-])cc1Cl | -11%[9.22 µM] | 8% | 79µM* | -5 | -3% | -7%[10 µM]
Cc1ncc(CO)c(/C=N/NC(=O)c2ccc(Br)cc2)c1O | 11µM* | 6% | / | 1 | ? | 40%[10 µM]
C=C[C@@]1(C)CC[C@H](O)[C@H]2C(=O)CCC[C@@H]21 | / | 6% | 4% | 4 | -4% | ?
CC1=NOC(=O)/C1=C/c1ccc(-c2ccc(Cl)cc2)o1 | ? | -7% | / | 1 | ? | -91%
O=C(CCc1ccccc1)NCc1ccncc1 | / | / | 0% | 1 | / | /
Cc1oc2ccc(O)c(CN3CCOCC3)c2c1C(=O)c1ccc(Cl)cc1 | 5% | 3% | -7% | -40* | 1% | -46%
CC(C)OCCCNC(=O)CCCN1C(=O)CCn2nc(-c3cccn3C)cc21 | / | / | 12% | / | / | /
Cc1cc(C)n2nc(/C(C#N)=C/c3ccccn3)c(C#N)c2n1 | ? | 11% | 20µM* | -3 | ? | -4%[10 µM]
O=C1CC(c2ccccc2)CC(=O)C1CS(=O)(=O)c1ccccc1 (centres undefined) | 8% | 4% | 32µM* | 7 | -15% | 2%
O=C(CCC1N=C2c3ccccc3N=C(SCc3ccc(F)cc3)N2C1=O)N1CCN(c2ccccc2)CC1 (centres undefined) | / | / | -8% | / | / | /
